Screening results: PubChem, National Center for Advancing Translational Sciences (NCATS)
Hits are enriched below; roughly 9.5% of the tested compounds scored in any of these assays.
NPSR antagonist = blocks cAMP signaling of the human neuropeptide S receptor. Q6W5P4. CHO-NPSR cells, cAMP TR-FRET, antagonist mode. Potency, µM (highest dose often 38.3 µM), hits mostly inhibitors. hit rate 1% among 220,000; note: nearly all actives have a fitted effect of over 50% in size
Target sequence (Q6W5P4 whole entry, looked up): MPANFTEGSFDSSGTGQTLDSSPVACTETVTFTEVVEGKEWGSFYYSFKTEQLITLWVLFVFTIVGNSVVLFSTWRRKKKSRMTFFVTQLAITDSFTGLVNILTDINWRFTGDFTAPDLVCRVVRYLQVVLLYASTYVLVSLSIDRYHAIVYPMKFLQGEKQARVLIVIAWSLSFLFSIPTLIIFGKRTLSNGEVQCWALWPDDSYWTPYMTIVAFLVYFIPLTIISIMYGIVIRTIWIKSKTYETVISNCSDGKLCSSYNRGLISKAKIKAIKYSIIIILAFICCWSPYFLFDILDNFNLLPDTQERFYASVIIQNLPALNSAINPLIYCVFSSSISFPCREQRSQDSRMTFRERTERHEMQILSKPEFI
Tau FP inhib = inhibitors of human tau fibril formation; P10636; K18 P301L tau heparin fibrillization, Alexa594 FP, 6 h; Potency, µM (doses to about 57.7 µM), most hits filed as inhibitors; hit rate 0.39% among 280,000; note: nearly all actives have a fitted effect of over 55% in size
Target sequence (P10636 561-689 P618L limits assumed): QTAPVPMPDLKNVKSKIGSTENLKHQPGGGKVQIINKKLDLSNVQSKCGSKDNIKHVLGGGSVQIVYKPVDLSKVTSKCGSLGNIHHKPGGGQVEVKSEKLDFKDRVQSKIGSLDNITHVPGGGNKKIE
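Recombinant K18 P301L […], labeled with Alexa 594 at 0.24 uM over 15 uM unlabeled; heparin inducer 20 uM final; 37 C, 6 hr; FP endpoint.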
Tau fibril ThT = blocks human tau fibril formation measured by thioflavin T. P10636. recombinant tau K18 P301L, heparin-induced fibrillization, ThT fluorescence. Potency, µM (series often up to 57.4 µM), most hits filed as inhibitors. hit rate 2.1% among 270,000; note: nearly all actives have a fitted effect of over 55% in size
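Heparin-induced fibrillization of the P301L-mutant K18 repeat-domain fragment of human tau was followed by ThT binding in quantitative high-throughput format.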
HPGD block = HPGD (human) dehydrogenase inhibition | purified HPGD, NADH fluorescence kinetic, PGE2 substrate | Potency, µM, actives largely listed as inhibitors | hit rate 4.3% among 150,000 | AID 894; active = well fitted inhibition curve with a large enough effect, not every such curve was filed as active; inconclusive = small, poorly fitted or top-dose-only effect, or another doubt; inactive = no such curve, though single readings can be large or run the other way
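NADH formation kinetics: reaction with 30 uM PGE2 and 1 mM NAD+ (final), 20 nM enzyme, Tris-HCl pH 8 with Tween 20, after 15 min compound preincubation at room temperature. Fluorescence change, last versus first of five reads.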
Tau fluor counter = counter-screen for tau fibril formation inhibitors; tau K18 P301L (four-repeat tau fragment) Alexa594 fluorescence, heparin fibrillization; Potency, µM (doses to about 57.7 µM); hit rate 0.93% among 280,000; note: nearly all actives have a fitted effect of over 55% in size
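Human K18 P301L tau (15 uM unlabeled plus 0.24 uM Alexa 594-labeled, final) in 100 mM sodium acetate pH 7 was mixed with compound and 20 uM heparin and incubated 6 hr at 37 C.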
ALDH1A1 block = ALDH1A1 (human) enzyme inhibition | P00352 | Purified ALDH1A1, NADH fluorescence, propionaldehyde substrate | Potency, µM (highest dose often 75.3 µM), hits mostly inhibitors | hit rate 7.3% among 220,000; active = well fitted inhibition curve with a large enough effect, not every such curve was filed as active; inconclusive = small, poorly fitted or top-dose-only effect, or another doubt; inactive = no such curve, though single readings can be large or run the other way
Of the large screens only hits and unclear results are named; the others gave an inactive call. Unless noted, calls come from the whole dose curve; as a rule, active = well fitted curve in the direction sought with a large enough effect; inconclusive = small, poorly fitted or top-dose-only effect, or another doubt; inactive = no such curve, though single readings can be large; an effect the other way counts as inactive or inconclusive.

CC(C)CN1CC[C@@]2(CCCN(C(=O)c3cnccn3)C2)C1	none (no result: NPSR antagonist, Tau FP inhib, Tau fibril ThT, Tau fluor counter)
CCOC(=O)C(=O)/C(=C\N(C)C)c1onc(-c2ccccc2Cl)c1C(=O)OC	HPGD block 14µM, ALDH1A1 block inconclusive
O=C(O)CCC(=O)N1CCc2cc(S(=O)(=O)NC3CCCc4ccccc43)ccc21 (stereo unspecified)	ALDH1A1 block inconclusive (no result: HPGD block)
CC(C)C(c1nnnn1Cc1ccccc1)N1CCN(Cc2ccc3c(c2)OCO3)CC1 (stereo unspecified)	none
Cc1cc(C)nc(N2N=C(C(C)(C)C)CC2=O)n1	Tau fibril ThT inconclusive, ALDH1A1 block 6.3µM
Oc1ccc(N=Nc2ccc(Br)cc2)c(O)c1	Tau fibril ThT 3.55µM, Tau fluor counter inconclusive, ALDH1A1 block inconclusive (no result: HPGD block)
O=C(CSc1nnc(-c2ccncc2)n1-c1ccc(F)cc1)NC(=O)NCc1ccco1	ALDH1A1 block 25.1µM
Cn1c(=O)c2c(nc(N3CCCCC3)n2CCSc2nc3ccccc3s2)n(C)c1=O	ALDH1A1 block 28.2µM
O=C(c1cc(-c2ccc(O)cc2)on1)N1CCc2ccccc2C1	HPGD block 13µM, Tau fluor counter inconclusive, ALDH1A1 block inconclusive
CCSC1=C(C#N)C(c2ccc(C)o2)CC(=O)N1 (stereo unspecified)	none (no result: HPGD block, ALDH1A1 block)
CCCCOC1(c2ccccc2)NC(=S)NN=C1c1ccccc1 (stereo unspecified)	ALDH1A1 block 0.56µM
COc1ccccc1C1CCN(c2ccc([N+](=O)[O-])c(OC)c2)CC1	Tau fibril ThT 8.9µM, Tau fluor counter inconclusive (no result: HPGD block)
CCOC(=O)C1=C(NC#N)OC(C)=C(C)C1c1ccc(O)cc1 (stereo unspecified)	Tau fibril ThT inconclusive, ALDH1A1 block 22µM
FC(F)(F)c1ccc(CN2C[C@@H]3C(c4ccc(C(F)(F)F)cc4)C4(c5ccccc5)CC3(C4)[C@H]2c2ccccc2)cc1 (stereo partly specified)	none (no result: NPSR antagonist)
Cc1ccccc1-c1n[nH]c(=S)n1Cc1ccccc1	none (no result: HPGD block)
O=C(O)c1ccccc1C(=O)Nc1ccccc1	ALDH1A1 block inconclusive
COc1cccc(NC(=O)C2C3CCC4C(CCC32)C4(Cl)Cl)c1 (stereo unspecified)	ALDH1A1 block 7.9µM
Cc1noc(C)c1C(=O)N1CCC2(CCCN(c3ccccc3)C2)CC1	none (no result: NPSR antagonist, Tau FP inhib, Tau fibril ThT, Tau fluor counter)
COC(=O)[C@@H]1CC[C@H](C)[C@@H](c2ccc(C)cc2)N1C(=O)c1ccc(/C=N/O[C@@H](C)CN2CCCCc3nc(C)c(C)cc32)cc1	NPSR antagonist 10µM, Tau fibril ThT inconclusive, HPGD block inconclusive, ALDH1A1 block inconclusive
COc1cc(/C=C2\CC/C(=C\c3cc(OC)c(OC)c(OC)c3)C2=O)cc(OC)c1OC	none
COc1ccc(C(=O)NCc2nnc(SCC(=O)Nc3ccccc3)n2-c2ccc(F)cc2)cc1	none (no result: NPSR antagonist, HPGD block, ALDH1A1 block)
COc1ccc(CNC(=O)C/C(C)=N/NC(=O)C(c2ccccc2)c2ccccc2)cc1	ALDH1A1 block 22µM
O=C(/C=C/c1ccc(-c2ccccc2[N+](=O)[O-])o1)c1ccco1	NPSR antagonist inconclusive, Tau fibril ThT 18µM, Tau fluor counter inconclusive, ALDH1A1 block inconclusive (no result: HPGD block)
Oc1ccccc1C(=S)N1CCN(c2cccc(Cl)c2)CC1	ALDH1A1 block 10µM (no result: HPGD block)
COc1cc2c(cc1OC)-c1nnnn1C(C)(C)C2	ALDH1A1 block inconclusive
CCOc1ccccc1Nc1nnc(SCC(=O)Nc2nc(-c3ccc(OC)cc3)cs2)s1	Tau FP inhib inconclusive, ALDH1A1 block 25µM (no result: HPGD block)
CC(C)CN(Cc1cc(=O)oc2cc(-c3ccccc3)c(O)cc12)CC(C)C	NPSR antagonist inconclusive, Tau FP inhib inconclusive (no result: HPGD block, ALDH1A1 block)
CN(C)CCCN(C(=O)CCc1ccccc1)c1nc2ccc(Cl)cc2s1	NPSR antagonist inconclusive
Cc1ccccc1OCc1nc2ccc(S(=O)(=O)N3CCOCC3)cc2[nH]1	HPGD block 14.1µM, ALDH1A1 block 10µM
